The nature of assay [1]: qHTS assay to identify small molecule antagonists of the thyroid receptor (TR) signaling pathway - cell viability counter screen (AID 743064). Note: nearly all actives have a fitted effect of over 50% in size. The procedure, abridged: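 Rat GH3 pituitary tumor cells stably expressing two TR response elements driving luciferase were plated, rested 4 h, then dosed with library compounds and T3 (1 nM final). After 23.5 h at 37 °C, CellTiter-Fluor was added for 30 min and fluorescence recorded.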

A short description of assay [2]: qHTS assay to identify small molecule antagonists of the thyroid receptor (TR) signaling pathway (AID 743065). Note: nearly all actives have a fitted effect of over 55% in size. Note: potency is the fitted concentration of half-maximal effect. The procedure, abridged:
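Antagonism measured as loss of luciferase signal in GH3 cells stably carrying a TRE-luciferase reporter, co-treated with compound and T3 (1 nM final) for 23.5 h at 37 C. Viability was read in the same well by CellTiter-Fluor.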

Assay [3] concerns thyroid hormone receptor (rat, GH3 cells). Briefly: qHTS assay to identify small molecule agonists of the thyroid receptor (TR) signaling pathway (AID 743066; calls by dose curve).
The nature of assay [4]: qHTS assay to identify small molecule antagonists of the estrogen receptor alpha (ER-alpha) signaling pathway - cell viability counter screen (AID 743074; calls by dose curve;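 note: HEK293 cells carrying ER-alpha-UAS-bla reporter stimulated with 17beta-estradiol; nearly all actives have a fitted effect of over 45% in size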).
In assay [5] the target is Estrogen receptor (Homo sapiens) (UniProt P03372). The assay can be described thus: qHTS assay to identify small molecule agonists of the estrogen receptor alpha (ER-alpha) signaling pathway (AID 743075; calls by dose curve;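 note: HEK293 GripTite cells with ER-alpha and UAS-driven beta-lactamase reporter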).
Assay [6] is described as follows: qHTS assay to identify small molecule antagonists of the estrogen receptor alpha (ER-alpha) signaling pathway using the BG1 cell line (AID 743080; calls by dose curve;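 note: BG1 cells stimulated with 17beta-estradiol alongside compound; series mostly up to about 70 µM; nearly all actives have a fitted effect of over 25% in size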). A digest of the protocol:
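BG1Luc4E2, endogenous ER-alpha, 4xERE-luc; 5 d charcoal-stripped FBS, phenol red free; 24 h plating; cpd + 17beta-estradiol 21.5 h, 37 C/5% CO2; CellTiter-Fluor viability 30 min, then ONE-Glo luciferase 30 min RT.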

The nature of assay [7]: qHTS assay to identify small molecule antagonists of the estrogen receptor alpha (ER-alpha) signaling pathway using the BG1 cell line - cell viability counter screen (AID 743081).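 Note: compound given together with 17beta-estradiol as the ER stimulus; series mostly up to about 70 µM; nearly all actives have a fitted effect of over 45% in size.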
The target of the next assay is Aromatase (Homo sapiens) (UniProt P11511). Briefly: qHTS assay to identify aromatase inhibitors (AID 743083). Note: series mostly up to about 70 µM; nearly all actives have a fitted effect of over 55% in size.
Assay [8] can be described thus: qHTS assay to identify aromatase inhibitors - cell viability counter screen (AID 743084).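 Note: cells stimulated with testosterone during compound exposure; nearly all actives have a fitted effect of over 55% in size.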
Assay [9] has as its target Aryl hydrocarbon receptor (Homo sapiens) (UniProt P35869). The assay can be described thus: qHTS assay to identify small molecule that activate the aryl hydrocarbon receptor (AhR) signaling pathway (AID 743085).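 Note: HG2L7.5c1 human HepG2 liver cells with stably integrated DRE-driven firefly reporter; series mostly up to about 70 µM; nearly all actives have a fitted effect of over 15% in size.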 A digest of the protocol:
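Compounds were tested in HepG2 hepatocellular carcinoma cells harbouring a stably integrated luciferase gene under control of 20 DREs. Increased reporter signal after 24 h treatment at 37C was taken as AhR activation.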

A short description of assay [10]: qHTS assay to identify small molecule that activate the aryl hydrocarbon receptor (AhR) signaling pathway - cell viability counter screen (AID 743086). Note: series mostly up to about 70 µM; nearly all actives have a fitted effect of over 45% in size. The procedure, abridged: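 Cytotoxicity counter screen: CellTiter-Fluor signal (30 min, 37 C) in 4000 HepG2 cells/well carrying the DRE-luciferase reporter, following 24 h compound exposure at 37 C.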
Assay [11] is described as follows: qHTS assay to identify small molecule antagonists of the peroxisome proliferator-activated receptor gamma (PPARg) signaling pathway - cell viability counter screen (AID 743194). Note: nearly all actives have a fitted effect of over 55% in size. The procedure, abridged:
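Viability was measured as CellTiter-Glo luminescence in GeneBLAzer PPARg UAS-bla HEK293H cells. These cells had been exposed 17 h at 37 C to compounds together with rosiglitazone at 50 nM final, with the beta-lactamase readout taken in the same wells.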

Assay [12] in a line: qHTS assay for small molecule agonists of the antioxidant response element (ARE) signaling pathway - cell viability counter screen (AID 743203; calls by dose curve; note: nearly all actives have a fitted effect of over 55% in size). The procedure, abridged: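 Luminescence read-out (CellTiter-Glo, 30 min at room temperature) measured cell viability in the same wells as the ARE beta-lactamase reporter. HepG2 ARE-bla cells were treated with compounds for 16 hrs at 37C/5% CO2.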

A short description of assay [13]: qHTS assay for small molecule activators of the heat shock response signaling pathway - cell viability counter screen (AID 743209). Note: nearly all actives have a fitted effect of over 50% in size. The procedure, abridged:
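HSE-bla HeLa; 1500 cells/well; overnight 37 C, 5% CO2; compound 5 h 37 C; LiveBLAzer B/G substrate 2.5 h RT; CellTiter-Glo 30 min RT; luminescence.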

Assay [14] in a line: qHTS assay for small molecule activators of the heat shock response signaling pathway (AID 743210; active = well fitted activation curve with a large enough effect in the signal ratio in the repeat runs, with a control signal flat, not every such curve was filed as active; the % refers to the signal ratio; note: series mostly up to about 63 µM). A digest of the protocol:
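Compound exposure lasted 5 h at 37 C in HeLa cells carrying a heat-shock-element-driven beta-lactamase reporter. Read-out: fluorescence intensity after 2.5 h room-temperature loading with LiveBLAzer B/G FRET substrate.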

For assay [15], the target named is Peroxisome proliferator-activated receptor gamma (Homo sapiens) (UniProt P37231). The assay can be described thus: qHTS assay to identify small molecule agonists of the peroxisome proliferator-activated receptor gamma (PPARg) signaling pathway (AID 743094; active = well fitted activation curve with a large enough effect in the signal ratio in the repeat runs, not every such curve was filed as active; the % refers to the signal ratio). The procedure, abridged: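 HEK293H PPARg-bla cells, 5 h settle at 37C/5% CO2; compound (DMSO) 17 h, 37C; B/G FRET substrate 1 h RT; fluorescence intensity read-out. qHTS format.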

Assay [16] shares this target. Briefly: qHTS assay to identify small molecule antagonists of the peroxisome proliferator-activated receptor gamma (PPARg) signaling pathway (AID 743191; calls by dose curve; note: series mostly up to about 63 µM; nearly all actives have a fitted effect of over 30% in size). A digest of the protocol: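 Beta-lactamase reporter under UAS control in HEK293H PPARg-bla cells; compound treatment 17 h at 37C. Read-out: fluorescence intensity after 1 h room-temperature incubation with LiveBLAzer B/G FRET substrate.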

Assay [17] is described as follows: qHTS assay for small molecule agonists of the antioxidant response element (ARE) signaling pathway (AID 743202; active = well fitted activation curve with a large enough effect in the signal ratio in the repeat runs, not every such curve was filed as active; the % refers to the signal ratio). The procedure, abridged: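 After 16 hours of compound treatment at 37 C, HepG2 cells with a stably integrated ARE-driven beta-lactamase reporter were loaded 2 hours at room temperature with LiveBLAzer B/G FRET substrate and fluorescence intensity measured.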

The structures appear in SMILES notation. Inconclusive results are not listed. Active and inactive are the calls of the source. Unless noted, calls come from the whole dose curve; as a rule, active = well fitted curve in the direction sought with a large enough effect in the repeat runs; inconclusive = weak or mixed curves; inactive = no such curve, though single readings can be large; an effect the other way counts as inactive or inconclusive.

Chain of Aryl hydrocarbon receptor (Homo sapiens) (P35869 whole entry, looked up): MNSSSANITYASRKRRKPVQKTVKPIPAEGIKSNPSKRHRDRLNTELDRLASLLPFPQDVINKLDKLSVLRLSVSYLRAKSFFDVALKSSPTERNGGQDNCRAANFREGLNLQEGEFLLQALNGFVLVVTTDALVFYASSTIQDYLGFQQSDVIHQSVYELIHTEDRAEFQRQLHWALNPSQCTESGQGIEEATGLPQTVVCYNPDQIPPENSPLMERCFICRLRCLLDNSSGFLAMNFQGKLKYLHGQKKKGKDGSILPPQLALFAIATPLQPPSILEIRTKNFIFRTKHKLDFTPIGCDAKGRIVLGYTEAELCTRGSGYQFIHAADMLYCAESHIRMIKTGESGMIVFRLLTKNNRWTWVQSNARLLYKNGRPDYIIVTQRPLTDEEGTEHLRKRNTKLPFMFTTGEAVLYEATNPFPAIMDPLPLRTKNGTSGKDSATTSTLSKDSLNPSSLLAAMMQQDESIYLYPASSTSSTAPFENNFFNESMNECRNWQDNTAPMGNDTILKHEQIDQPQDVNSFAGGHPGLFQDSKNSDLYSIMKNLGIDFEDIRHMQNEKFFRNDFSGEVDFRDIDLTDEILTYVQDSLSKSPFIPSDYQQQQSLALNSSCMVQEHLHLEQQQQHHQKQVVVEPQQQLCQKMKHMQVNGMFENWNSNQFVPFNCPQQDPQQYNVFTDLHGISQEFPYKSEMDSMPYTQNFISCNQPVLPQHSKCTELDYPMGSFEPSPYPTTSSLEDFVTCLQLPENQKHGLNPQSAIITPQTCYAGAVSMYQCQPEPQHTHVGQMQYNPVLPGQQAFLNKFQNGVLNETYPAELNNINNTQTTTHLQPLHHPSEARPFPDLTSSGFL
Chain of Aromatase (Homo sapiens) (P11511 whole entry, looked up): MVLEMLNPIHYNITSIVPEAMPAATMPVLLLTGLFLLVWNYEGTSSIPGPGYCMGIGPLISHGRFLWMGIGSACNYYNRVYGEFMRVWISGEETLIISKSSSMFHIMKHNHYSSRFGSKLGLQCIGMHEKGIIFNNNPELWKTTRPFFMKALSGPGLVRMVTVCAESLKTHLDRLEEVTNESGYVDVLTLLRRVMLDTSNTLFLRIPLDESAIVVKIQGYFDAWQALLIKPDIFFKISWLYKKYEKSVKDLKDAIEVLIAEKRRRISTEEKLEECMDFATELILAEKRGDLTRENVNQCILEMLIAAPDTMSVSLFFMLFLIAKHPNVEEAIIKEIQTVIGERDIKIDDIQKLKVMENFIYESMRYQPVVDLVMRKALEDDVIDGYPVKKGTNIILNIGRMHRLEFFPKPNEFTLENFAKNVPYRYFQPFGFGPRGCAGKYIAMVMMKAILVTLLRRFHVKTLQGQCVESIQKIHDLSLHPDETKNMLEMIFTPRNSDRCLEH
Chain of Peroxisome proliferator-activated receptor gamma (Homo sapiens) (P37231 whole entry, looked up): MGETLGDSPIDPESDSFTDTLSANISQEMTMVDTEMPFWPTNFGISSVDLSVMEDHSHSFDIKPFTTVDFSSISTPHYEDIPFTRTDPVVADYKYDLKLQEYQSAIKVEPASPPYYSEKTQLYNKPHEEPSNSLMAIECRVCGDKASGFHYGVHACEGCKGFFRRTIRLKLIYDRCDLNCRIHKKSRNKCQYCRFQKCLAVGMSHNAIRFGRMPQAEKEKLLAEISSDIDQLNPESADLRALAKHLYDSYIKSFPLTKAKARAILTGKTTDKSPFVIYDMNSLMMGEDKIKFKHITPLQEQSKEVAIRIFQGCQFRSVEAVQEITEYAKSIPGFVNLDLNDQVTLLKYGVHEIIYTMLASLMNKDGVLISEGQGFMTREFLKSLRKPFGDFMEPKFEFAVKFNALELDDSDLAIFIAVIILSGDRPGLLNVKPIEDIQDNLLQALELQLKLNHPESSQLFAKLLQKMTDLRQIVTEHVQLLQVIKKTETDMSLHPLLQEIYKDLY
Chain of Estrogen receptor (Homo sapiens) (P03372 whole entry, looked up): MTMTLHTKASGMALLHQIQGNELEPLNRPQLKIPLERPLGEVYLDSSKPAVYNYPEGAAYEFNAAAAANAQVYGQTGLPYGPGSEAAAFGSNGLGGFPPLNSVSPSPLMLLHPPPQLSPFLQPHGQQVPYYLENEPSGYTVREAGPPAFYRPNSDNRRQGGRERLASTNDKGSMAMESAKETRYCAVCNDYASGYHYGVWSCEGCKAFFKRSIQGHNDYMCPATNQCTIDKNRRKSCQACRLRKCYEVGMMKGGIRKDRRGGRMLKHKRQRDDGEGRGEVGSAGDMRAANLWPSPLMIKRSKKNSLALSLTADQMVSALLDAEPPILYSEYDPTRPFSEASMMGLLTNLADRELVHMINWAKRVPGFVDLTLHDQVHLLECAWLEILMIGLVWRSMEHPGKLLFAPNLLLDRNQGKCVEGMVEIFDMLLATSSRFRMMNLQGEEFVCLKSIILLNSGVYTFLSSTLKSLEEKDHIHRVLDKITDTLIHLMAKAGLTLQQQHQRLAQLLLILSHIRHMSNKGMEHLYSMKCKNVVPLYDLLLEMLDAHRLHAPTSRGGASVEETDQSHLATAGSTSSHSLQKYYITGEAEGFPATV

For the molecule `C/C=C1\C(=O)C[C@H]2[C@@H]3CCC4=CC(=O)CC[C@]4(C)[C@H]3CC[C@]12C`, the Potency result (in assay [1]; in assay [3]; in assay [5]; in assay [6]; with Aromatase (Homo sapiens); in assay [8]) was “inactive” each time. Besides, the Potency result in [9], in assay [10] and in assay [11] was “inactive” each time. For the same molecule, the Potency in [2] was 30 µM (active). Besides, the molecule was called inactive in assay [4], in assay [7], in assay [12], in assay [13] and in [14].
As for `COc1cc(C)cc(O)c1`, the Potency result (in assay [1]; in assay [2]; in [3]; with Aromatase (Homo sapiens); in assay [8]; in assay [10]) was “inactive” throughout. The molecule was called inactive in assay [4], in assay [7], in [15], in assay [12], in assay [13] and in assay [14].
For `COc1cc(CCC(C)=O)ccc1O`, the Potency entry (in [1]; in assay [2]; in assay [3]; in the assay with Aromatase (Homo sapiens); in assay [8]; in assay [9]) was “inactive” throughout. In addition, the Potency result in assay [10] and in [11] was “inactive” each time. The result in assay [4], in [7], in assay [12], in assay [13] and in assay [14] was inactive.
On to `O=C(O)/C=C/c1ccc(/C=C/C(=O)O)cc1`, for which the Potency result (in [1]; in assay [2]; in assay [3]; with Aromatase (Homo sapiens); in assay [8]; in [9]) was “inactive” throughout. Further, the Potency entry in [10] and in assay [17] was “inactive” each time. The result in assay [4], in assay [7], in [15], in assay [16], in assay [12] and in assay [13] was inactive. In addition, the molecule was called inactive in assay [14].
As to `Cc1onc(-c2ccccc2)c1-c1ccc(S(N)(=O)=O)cc1`, the Potency result (in assay [1]; in assay [2]; in assay [3]; with Aromatase (Homo sapiens); in assay [8]; in [9]) was “inactive” throughout. Besides, the Potency result in assay [10], in assay [11] and in assay [17] was “inactive” in each case. In addition, the call in assay [4], in assay [7], in [15], in assay [16], in assay [12] and in assay [14] was inactive.
Regarding `OC/C=C/c1ccccc1`, the Potency entry (in [1]; in [2]; in assay [3]; with Aromatase (Homo sapiens); in [8]; in assay [9]) was “inactive” each time. Also, the Potency entry in assay [10] and in assay [17] was “inactive” each time. Moreover, the molecule was classed as inactive in [4], in assay [7], in [12], in assay [13] and in assay [14].
`N#CCc1ccccc1[N+](=O)[O-]`: the Potency result (in assay [1]; in assay [2]; in assay [3]; with Aromatase (Homo sapiens); in assay [8]; in assay [10]) was “inactive” each time. Moreover, the Potency entry in assay [11] and in [17] was “inactive” throughout. Moreover, the outcome in assay [4], in [7], in [15], in [16], in assay [12] and in [13] was inactive. For the same molecule, the result in assay [14] was inactive.
As for `NS(=O)(=O)c1cc(C2(O)NC(=O)c3ccccc32)ccc1Cl` (centres undefined), the Potency result (in assay [1]; in assay [2]; in assay [3]; with Aromatase (Homo sapiens); in assay [8]; in assay [9]) was “inactive” throughout. Moreover, the Potency result in assay [10], in [11] and in assay [17] was “inactive” throughout. Further, the outcome in assay [4], in [7], in assay [15], in assay [12], in [13] and in assay [14] was inactive.
With `OC[C@H]1O[C@@H]2O[C@H]3[C@H](O)[C@@H](O)[C@@H](O[C@H]4[C@H](O)[C@@H](O)[C@@H](O[C@H]5[C@H](O)[C@@H](O)[C@@H](O[C@H]6[C@H](O)[C@@H](O)[C@@H](O[C@H]7[C@H](O)[C@@H](O)[C@@H](O[C@H]8[C@H](O)[C@@H](O)[C@@H](O[C@H]9[C@H](O)[C@@H](O)[C@@H](O[C@H]1[C@H](O)[C@H]2O)O[C@@H]9CO)O[C@@H]8CO)O[C@@H]7CO)O[C@@H]6CO)O[C@@H]5CO)O[C@@H]4CO)O[C@@H]3CO`, the Potency entry (in assay [1]; in assay [2]; in assay [3]; with Aromatase (Homo sapiens); in [8]; in assay [9]) was “inactive” each time. Also, the Potency result in assay [10], in assay [11] and in assay [17] was “inactive” each time. For the same molecule, the call in assay [4], in assay [7], in assay [15], in assay [16], in assay [12] and in assay [13] was inactive. Also, the molecule was classed as inactive in assay [14].

These data come from PubChem BioAssay (Tox21).
